Read-out in assay [1]: Human Leukocyte Antigen - DR isotype (HLADR), HLA-DRA (gene 3122)
Kind of assay: BSK_BE3C_HLADR: BioMAP Diversity Plus: BE3C Assay for Human Leukocyte Antigen - DR isotype (HLADR) Biomarker Activity (AID 2283032). Conditions: primary human bronchial epithelial cells; actives raise or lower the signal. The procedure, abridged:
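Cell-surface HLA-DR ELISA readout at 24 h after dosing in the BE3C primary human lung bronchial epithelial system; gain or loss of signal against DMSO, with parallel sulforhodamine B staining of total protein for overt cytotoxicity.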

Read-out in assay [2]: Vascular cell adhesion molecule 1 (VCAM1), VCAM1 (gene 7412)
Kind of assay: BSK_4H_VCAM1: BioMAP Diversity Plus: 4H Assay for Vascular cell adhesion molecule 1 (VCAM1) Biomarker Activity (AID 2283033).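 For outcome: cell-surface VCAM-1 protein measured by ELISA.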 As to conditions: primary human endothelial cells (HUVEC); actives raise or lower the signal. In outline: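 VCAM-1 ELISA read 24 h after chemical dosing of HUVEC in the BioMAP 4H system, with gain or loss of signal fitted relative to DMSO. Parallel SRB staining (560 nm) checked overt cytotoxicity.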

Read-out in assay [3]: Interferon-gamma inducible Protein 10 (IP10), CXCL10 (gene 3627)
Kind of assay: BSK_BE3C_IP10: BioMAP Diversity Plus: BE3C Assay for Interferon-gamma inducible Protein 10 (IP10) Biomarker Activity (AID 2283034). As to conditions: primary human bronchial epithelial cells; actives raise or lower the signal. In outline: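 IP-10 quantified by ELISA in human primary bronchial epithelial cell cultures at 24 hours post-dosing. Gain or loss of signal fitted relative to DMSO; parallel SRB staining assessed overt cytotoxicity.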

Read-out in assay [4]: Monokine induced gamma interferon (MIG), CXCL9 (gene 4283)
Kind of assay: BSK_BE3C_MIG: BioMAP Diversity Plus: BE3C Assay for Monokine induced gamma interferon (MIG) Biomarker Activity (AID 2283035). Conditions: primary human bronchial epithelial cells; actives raise or lower the signal. The procedure, abridged: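 hu bronchial epithelial 1° cells, 24 h cpd; MIG by ELISA; bidirectional fit, DMSO = baseline.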

Read-out in assay [5]: Transforming growth factor beta 1 (TGFb1), TGFB1 (gene 7040)
Nature of the assay: BSK_BE3C_TGFb1: BioMAP Diversity Plus: BE3C Assay for Transforming growth factor beta 1 (TGFb1) Biomarker Activity (AID 2283036;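 for outcome: TGF-b1 protein level measured by ELISA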). As to conditions: primary human bronchial epithelial cells; actives raise or lower the signal. The procedure, abridged: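 ELISA readout of TGF-b1 from human lung bronchial epithelial primary cells, taken 24 h post-treatment. Gain or loss of signal fitted relative to DMSO baseline, with parallel SRB staining for overt cytotoxicity.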

Read-out in assay [6]: Plasminogen activator inhibitor-1 (PAI1), SERPINE1 (gene 5054)
Nature of the assay: BSK_BE3C_PAI1: BioMAP Diversity Plus: BE3C Assay for Plasminogen activator inhibitor-1 (PAI1) Biomarker Activity (AID 2283037). Conditions: primary human bronchial epithelial cells; actives raise or lower the signal. In outline:
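PAI-1 was measured by ELISA in human primary bronchial epithelial cultures 24 h after chemical dosing, with cytotoxicity checked by SRB total-protein staining in parallel cultures. Activity was fitted in both directions relative to DMSO.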

Read-out in assay [7]: urokinase plasminogen activator (uPA), PLAU (gene 5328)
Kind of assay: BSK_BE3C_uPA: BioMAP Diversity Plus: BE3C Assay for urokinase plasminogen activator (uPA) Biomarker Activity (AID 2283038).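 For outcome: uPA protein level quantified by ELISA in cell cultures; uPA read one day after compound addition.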 As to conditions: primary human bronchial epithelial cells; actives raise or lower the signal. The procedure, abridged: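 ELISA read-out of uPA in human lung primary bronchial epithelial cultures, 24 h post-dosing. Gain or loss of signal fitted bidirectionally relative to DMSO baseline; cytotoxicity checked in parallel cultures via SRB total protein stain.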

Read-out in assay [8]: Urokinase-type plasminogen activator receptor (uPAR), PLAUR (gene 5329)
Kind of assay: BSK_BE3C_uPAR: BioMAP Diversity Plus: BE3C Assay for Urokinase-type plasminogen activator receptor (uPAR) Biomarker Activity (AID 2283039).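 For outcome: cells exposed to compound for one day before measurement.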 As to conditions: primary human bronchial epithelial cells; actives raise or lower the signal. The procedure, abridged: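 uPAR levels were measured by ELISA after 24 h compound treatment of primary human bronchial epithelial cells, fitted in both directions relative to DMSO. Parallel SRB staining served as the cytotoxicity read-out.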

Read-out in assay [9]: Interleukin-6 (IL6), IL6 (gene 3569)
Nature of the assay: BSK_CASM3C_IL6: BioMAP Diversity Plus: CASM3C Assay for Interleukin-6 (IL6) Biomarker Activity for (AID 2283040). As to conditions: primary human coronary artery smooth muscle cells; actives raise or lower the signal.

Read-out in assay [10]: Tissue plasminogen activator (tPA), PLAT (gene 5327)
Kind of assay: BSK_BE3C_tPA: BioMAP Diversity Plus: BE3C Assay for Tissue plasminogen activator (tPA) Biomarker Activity (AID 2283041).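 For outcome: tPA level quantified by ELISA one day after compound addition.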 As to conditions: primary human bronchial epithelial cells; actives raise or lower the signal. The procedure, abridged:
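tPA measured by ELISA 24 h after dosing human primary bronchial epithelial cells (BE3C system). Changes in either direction were fitted against DMSO. Parallel cultures were stained with SRB to flag overt cytotoxicity.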

Read-out in assay [11]: Interleukin-8 (IL8), CXCL8 (gene 3576)
Nature of the assay: BSK_CASM3C_IL8: BioMAP Diversity Plus: CASM3C Assay for Interleukin-8 (IL8) Biomarker Activity (AID 2283042).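 Note: IL-8 protein level quantified by ELISA.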 Conditions: primary human coronary artery smooth muscle cells; actives raise or lower the signal.

Read-out in assay [12]: Human Leukocyte Antigen - DR isotype (HLADR), HLA-DRA (gene 3122)
Kind of assay: BSK_CASM3C_HLADR: BioMAP Diversity Plus: CASM3C Assay for Human Leukocyte Antigen - DR isotype (HLADR) Biomarker Activity (AID 2283043).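 Note: cell-surface HLA-DR protein level quantified by ELISA.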 As to conditions: primary human coronary artery smooth muscle cells; actives raise or lower the signal.

Read-out in assay [13]: Macrophage colony-stimulating factor (MCSF), CSF1 (gene 1435)
Kind of assay: BSK_CASM3C_MCSF: BioMAP Diversity Plus: CASM3C Assay for Macrophage colony-stimulating factor (MCSF) Biomarker Activity (AID 2283044).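 Note: M-CSF protein amount quantified by ELISA after 24 h exposure.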 As to conditions: primary human coronary artery smooth muscle cells; actives raise or lower the signal.

Read-out in assay [14]: Low-density lipoprotein receptor (LDLR), LDLR (gene 3949)
Kind of assay: BSK_CASM3C_LDLR: BioMAP Diversity Plus: CASM3C Assay for Low-density lipoprotein receptor (LDLR) Biomarker Activity (AID 2283045).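 Note: LDLR protein level on the cell surface quantified by ELISA.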 Conditions: primary human coronary artery smooth muscle cells; actives raise or lower the signal.

Read-out in assay [15]: Monocyte Chemoattractant Protein-1 (MCP1), CCL2 (gene 6347)
Nature of the assay: BSK_CASM3C_MCP1: BioMAP Diversity Plus: CASM3C Assay for Monocyte Chemoattractant Protein-1 (MCP1) Biomarker Activity (AID 2283046).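 Note: MCP-1 level quantified by ELISA 24 h after dosing.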 As to conditions: primary human coronary artery smooth muscle cells; actives raise or lower the signal.

Assay [16] can be described thus: BSK_CASM3C_Proliferation: Cell Proliferation Assessment in the BioMAP Diversity Plus: CASM3C Assay (AID 2283047).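 Note: sulforhodamine B total protein stain as relative cell number at 560 nm; sub-confluent cells exposed 48 h before staining; fitted both ways against DMSO so gain or loss of cell number.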 As to conditions: primary human coronary artery smooth muscle cells.
Read-out in assay [17]: Monokine induced gamma interferon (MIG), CXCL9 (gene 4283)
Kind of assay: BSK_CASM3C_MIG: BioMAP Diversity Plus: CASM3C Assay for Monokine induced gamma interferon (MIG) Biomarker Activity (AID 2283048).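 Note: MIG protein level measured by ELISA.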 Conditions: primary human coronary artery smooth muscle cells; actives raise or lower the signal.

Read-out in assay [18]: serum amyloid A (SAA), SAA1 (gene 6288)
Nature of the assay: BSK_CASM3C_SAA: BioMAP Diversity Plus: CASM3C Assay for serum amyloid A (SAA) Biomarker Activity (AID 2283049).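 Note: SAA protein level quantified by ELISA.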 As to conditions: primary human coronary artery smooth muscle cells; actives raise or lower the signal.

The nature of assay [19]: BSK_CASM3C_SRB: Viability Assessment in the BioMAP Diversity Plus: CASM3C Assay (AID 2283050). Conditions: primary human coronary artery smooth muscle cells.
Read-out in assay [20]: Thrombomodulin, THBD (gene 7056)
Kind of assay: BSK_CASM3C_Thrombomodulin: BioMAP Diversity Plus: CASM3C Assay for Thrombomodulin Biomarker Activity (AID 2283051).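 Note: thrombomodulin protein level measured by ELISA 24 h after dosing.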 As to conditions: primary human coronary artery smooth muscle cells; actives raise or lower the signal.

Our source for the AC50 and outcome values is PubChem BioAssay (EPA / NIEHS).

Calls of active or inactive are those of the source. Rule for the calls: active = hit-call score of the fitted dose curve at least 0.9, where 1 is the maximum; inactive = score below 0.9.

As to `CCN(CC)CCNc1ccc(CNC=O)c2sc3ccc(OC)cc3c(=O)c12`, the AC50 – broadly, the concentration giving half of the maximal activity seen – in [1] was 11 µM (active); in assay [2], 30.7 µM (active); in assay [3], 14.3 µM (active); in assay [6], 1.61 µM (active); in assay [7] it was 20 µM (active); in [8], 12.9 µM (active). For the same molecule, the AC50 in assay [9] is 20 µM (active); in assay [11], 35.6 µM (active); in [12], 12.3 µM (active); in assay [13], 25.9 µM (active); in [15] it was 26.9 µM (active); in assay [16] it was 20 µM (active). The figures for the concentration at half-maximal activity (AC50) in assay [18], in assay [19] and in assay [20] were 20.3 µM (active), 26.3 µM (active) and 31.2 µM (active), respectively. Besides, the result in assay [4], in assay [5], in assay [10], in [14] and in assay [17] was inactive.
For the molecule `CC1=C(/C=C/C(C)=C/C=C/C(C)=C/C(=O)O)C(C)(C)CCC1`, the AC50 in [1] is 20 µM (active); in assay [2], 26.3 µM (active); in [3] it was 20 µM (active); in assay [9] it was 2.7 µM (active); in [12], 26.3 µM (active); in assay [16], 20 µM (active). Besides, in [20], the AC50 was 8.15 µM (active). Further, the outcome in [4], in [5], in [6], in [7], in assay [8] and in assay [10] was inactive. In addition, the result in assay [11], in [13], in assay [14], in assay [15], in [17] and in [18] was inactive.
For the molecule `OC1CCCCC1`, the outcome in assay [1], in assay [2], in assay [3], in assay [4], in assay [5] and in [6] was inactive. Besides, the result in [7], in [8], in assay [9], in assay [10], in assay [12] and in assay [13] was inactive. The result in [14], in assay [15], in assay [16], in assay [17], in assay [19] and in assay [20] was inactive. For the same molecule, the AC50 in assay [11] was 14.8 µM (active); in assay [18] it was 23.1 µM (active).
As to `CC(C)(C)c1cccc(C(C)(C)C)c1O`, the outcome in [1], in assay [2], in assay [3], in assay [4], in assay [5] and in [6] was inactive. Besides, the result in assay [7], in [8], in assay [9], in assay [10], in assay [11] and in assay [12] was inactive. The result in assay [13], in assay [14], in assay [15], in assay [16], in [17] and in assay [18] was inactive. In addition, the outcome in [19] and in assay [20] was inactive.
Take `CC[C@H](c1ccc(O)cc1)[C@@H](CC)c1ccc(O)cc1`: the AC50 in assay [1] is 19.1 µM (active); in assay [2], 30.7 µM (active); in [3], 20.1 µM (active); in [4], 34.5 µM (active); in assay [5], 27.9 µM (active); in [6], 22.9 µM (active). Also, the AC50 was 37.2 µM (active) in [7], 37.8 µM (active) in [8], 27.5 µM (active) in assay [10] and 20 µM (active) in assay [16]. Further, the result in assay [9], in assay [11], in [12], in [13], in assay [14] and in assay [15] was inactive. The result in assay [17], in [18], in assay [19] and in assay [20] was inactive.
